Assay outcomes deposited in PubChem by National Center for Advancing Translational Sciences (NCATS).
Only some compounds are listed: those with a hit (about 3% of all), similar ones and a draw of the others.
SNCA expr inh: Primary qHTS assay for inhibitors of alpha-synuclein gene (SNCA) expression; HEK-293 SNCA-luciferase knock-in, luminescence, 24 h; Potency, µM (top dose mostly 57.2 µM), without a hit: at the top dose activity change, negative = inhibition, usual class: inhibitors; 140,000 tested, 0.17% active;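 also: potency is read from the fitted curve at half-maximal effect; plate controls were DMSO cells for no effect and cell-free wells for full effect; nearly all actives have a fitted effect of over 45% in size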
SNCA viab count: GF-AFC viability counterscreen for inhibitors of alpha-synuclein gene (SNCA) expression | HEK-293-SNCA-luc viability, GF-AFC fluorescence, 24 h | Potency, µM (series often up to 57.1 µM), without a hit: at the highest dose activity change, negative = cytotoxicity, usual class: cytotoxic | 150,000 tested, 0.12% active | AID 1671193, 2021;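 also: potency is read from the fitted curve at half-maximal effect; 0% = DMSO-treated cells and -100% = medium-only wells without cells; nearly all actives have a fitted effect of over 30% in size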
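Cytotoxicity counterscreen: after 24 h compound treatment of genome-edited SNCA-luciferase HEK-293 cells, live-cell protease substrate GF-AFC read by fluorescence after 30 min; activity scaled between DMSO (0%) and medium-only (-100%), curves Hill-fitted.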
IP6K1 inhibitor: Primary qHTS assay for small molecule inhibitors of Inositol hexaphosphate kinase 1 (IP6K1) | activity change, % (series mostly up to about 58 µM) | IP6K1 kinase, ADP-Glo luminescence, 2 h; active compounds read low | Inositol hexakisphosphate kinase 1 (Homo sapiens), Q92551 | 140,000 tested, 0.81% active; in the data active = activity change below about -25%; also: % is scaled to controls: 0 for no effect and ±100 for the full control effect
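ADP-Glo luminescence measures ADP made by human IP6K1 during a 2 h RT reaction with ATP/IP6 (mix at 1.3 mM/130 uM); top library doses 57.5 and 19.1 uM final.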
KDM5B inhibitor: Primary screen for KDM5B Histone Demethylases FDH-coupled qHTS; Lysine-specific demethylase 5B (Homo sapiens), Q9UGL1; Potency, µM (highest dose often 57.7 µM), actives largely listed as inhibitors; 220,000 tested, 2.6% active; KDM5B demethylase, FDH-coupled NADH fluorescence (FDH is formaldehyde dehydrogenase); also: potency is read from the fitted curve at half-maximal effect; 0% is about no effect; nearly all actives have a fitted effect of over 70% in size
Target sequence (Q9UGL1 whole entry, looked up): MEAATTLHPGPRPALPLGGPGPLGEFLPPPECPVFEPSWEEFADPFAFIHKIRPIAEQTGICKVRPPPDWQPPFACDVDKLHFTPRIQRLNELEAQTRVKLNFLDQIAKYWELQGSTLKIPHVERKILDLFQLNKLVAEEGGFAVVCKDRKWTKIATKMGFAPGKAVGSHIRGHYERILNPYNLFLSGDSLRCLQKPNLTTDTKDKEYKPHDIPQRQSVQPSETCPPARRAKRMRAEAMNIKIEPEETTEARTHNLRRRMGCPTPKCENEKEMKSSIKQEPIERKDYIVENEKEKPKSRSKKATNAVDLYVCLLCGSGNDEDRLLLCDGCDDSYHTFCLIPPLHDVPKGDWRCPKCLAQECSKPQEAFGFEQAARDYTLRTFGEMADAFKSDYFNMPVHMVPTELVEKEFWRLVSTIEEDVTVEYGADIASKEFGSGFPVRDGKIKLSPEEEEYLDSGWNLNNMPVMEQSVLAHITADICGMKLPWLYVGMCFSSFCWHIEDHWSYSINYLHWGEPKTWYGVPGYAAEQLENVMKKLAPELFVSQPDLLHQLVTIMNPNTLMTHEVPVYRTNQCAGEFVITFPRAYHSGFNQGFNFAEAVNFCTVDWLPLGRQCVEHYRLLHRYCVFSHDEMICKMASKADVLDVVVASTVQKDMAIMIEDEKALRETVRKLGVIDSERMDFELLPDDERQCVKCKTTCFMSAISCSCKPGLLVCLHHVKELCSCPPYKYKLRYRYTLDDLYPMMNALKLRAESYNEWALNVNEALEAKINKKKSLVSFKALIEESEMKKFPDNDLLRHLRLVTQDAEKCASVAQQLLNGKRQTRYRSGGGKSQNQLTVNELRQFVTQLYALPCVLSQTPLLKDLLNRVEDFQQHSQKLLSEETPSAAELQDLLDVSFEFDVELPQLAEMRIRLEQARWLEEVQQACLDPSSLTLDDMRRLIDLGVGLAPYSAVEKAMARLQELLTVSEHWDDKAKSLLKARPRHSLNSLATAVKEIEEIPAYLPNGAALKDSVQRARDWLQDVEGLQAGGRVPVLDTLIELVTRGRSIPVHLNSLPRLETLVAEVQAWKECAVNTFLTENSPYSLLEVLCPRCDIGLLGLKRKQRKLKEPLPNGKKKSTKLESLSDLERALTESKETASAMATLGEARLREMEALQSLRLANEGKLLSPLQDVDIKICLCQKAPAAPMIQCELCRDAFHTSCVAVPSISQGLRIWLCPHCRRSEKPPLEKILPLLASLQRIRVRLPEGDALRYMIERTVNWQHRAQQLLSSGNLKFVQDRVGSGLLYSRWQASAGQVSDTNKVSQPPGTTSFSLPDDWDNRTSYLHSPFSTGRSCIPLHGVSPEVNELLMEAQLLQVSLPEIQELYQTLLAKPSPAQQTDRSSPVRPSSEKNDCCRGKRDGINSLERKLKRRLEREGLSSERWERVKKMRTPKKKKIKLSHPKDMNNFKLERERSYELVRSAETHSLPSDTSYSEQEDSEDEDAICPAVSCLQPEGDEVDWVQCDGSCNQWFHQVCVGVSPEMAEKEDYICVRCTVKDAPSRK
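Here, H3K4me3 peptide (12.5 µM in substrate mix) is demethylated by KDM5BΔAP, 200 nM final, after 10 min compound exposure. Formaldehyde product is coupled through FDH (0.25 U/mL in mix) to NADH fluorescence; 30-min ΔRFU feeds dose-response curves.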
Numbers without * were called inactive; ! = a repeat was not active; [ ] = remark or other dose. Unless noted, calls follow the shape of the dose curve; as a rule, active = well fitted curve in the direction sought with a large enough effect; inconclusive = small, poorly fitted or top-dose-only effect, or another doubt; inactive = no such curve, though single readings can be large; an effect the other way counts as inactive or inconclusive.

For CCc1noc(-c2cccn3c(CNC(=O)c4ccccc4F)nnc23)n1 the results were SNCA expr inh -18.6%, SNCA viab count -9.1%, IP6K1 inhibitor -1.1 and KDM5B inhibitor 31.6µM*.
`COc1cc2c(cc1OC)C(C[C@H]1CN(C(=O)Nc3cccc(Cl)c3)CC[C@H]1CC(=O)O)=NCC2` gave SNCA expr inh inconclusive, SNCA viab count 3.2%, IP6K1 inhibitor 6.9 and KDM5B inhibitor 31.6µM*.
Screening CNC(=O)C1CCN(C(=O)c2ccc(-c3ncc4cnc(-c5ccccc5)cn34)cc2)CC1 returned SNCA expr inh 12.1%, SNCA viab count 2.7%, IP6K1 inhibitor 1.6 and KDM5B inhibitor 22.4µM*.
For C[C@@]1(O)CCN(Cc2ccc3c4c(cccc24)C(=O)OC3)C[C@@H]1O the results were SNCA expr inh 1.3%, SNCA viab count -1.5%, IP6K1 inhibitor 5.3 and KDM5B inhibitor 28.2µM*.
CCCNC(=O)c1cc2c(=O)[nH]c(-c3ccccc3)cn2n1 was read as SNCA expr inh -13.4%, SNCA viab count 1.9%, IP6K1 inhibitor 8.7 and KDM5B inhibitor 25.1µM*.
For N#Cc1cccc(Cn2cnc3c(Cl)cc(Cl)cc3c2=O)c1 the results were KDM5B inhibitor inactive.
`Cc1ccc(C)c(/C=C(/C#N)S(C)(=O)=O)c1` gave KDM5B inhibitor inactive.
For CN1CCN(C(=O)Cn2nc(-c3ccc(Cl)cc3)c3ccccc3c2=O)CC1 the results were KDM5B inhibitor inactive.
`CCc1ncc(CN2CCCC23CCN(c2ccc(C(F)(F)F)cn2)CC3)cn1` gave SNCA expr inh 8.7%, SNCA viab count -17.7%, IP6K1 inhibitor -15.8 and KDM5B inhibitor inconclusive.
Screening CN(C)c1ccc(S(=O)(=O)N2CCCCC2)cc1NS(=O)(=O)c1ccc2ccccc2c1 returned KDM5B inhibitor inactive.
`COc1cc(-c2nc3cnccn3c2Nc2ccc(C(C)C)cc2)ccc1O` gave SNCA expr inh 17.4%, SNCA viab count inconclusive, IP6K1 inhibitor -9.8 and KDM5B inhibitor inconclusive.
COc1ccc(-c2nc(C)nc3c2CCN(CC2CC2)CC3)cc1 was read as SNCA expr inh 2.1%[87.6 µM], SNCA viab count -6.3%[87.6 µM], IP6K1 inhibitor -0.7 and KDM5B inhibitor 39.8µM*.
Screening COc1ccc2[nH]c(=O)c(CCC(=O)NCCN3CCCCCC3)cc2c1 returned SNCA expr inh 15.7%, SNCA viab count -4.3%, IP6K1 inhibitor 27.8 and KDM5B inhibitor 28.2µM*.
CC1(CNc2ccccc2)COc2ccc(C(=O)NC3CCC(O)CC3)cc2N1 (stereo not drawn) was read as SNCA expr inh -2.4%[87.6 µM], SNCA viab count 2.6%[87.6 µM], IP6K1 inhibitor 2.2 and KDM5B inhibitor inconclusive.
`Cc1ccc(NC(=O)Nc2ccc(C)n(CC(=O)Nc3ccc(C)cc3C)c2=O)cc1` gave SNCA expr inh 115.9%, SNCA viab count 14.8%, IP6K1 inhibitor -6.5 and KDM5B inhibitor inactive.
Screening CC1(C)CC(NC(=S)Nc2ccc(F)cc2)CC(C)(C)N1 returned KDM5B inhibitor inactive.
Cc1cc(NC(=O)C2CCN(c3cc(C(F)(F)F)ncn3)CC2)ccc1Br was read as SNCA expr inh -33.7%, SNCA viab count -8.5%, IP6K1 inhibitor 15.0 and KDM5B inhibitor 28.2µM*.
`CCc1c(C)sc(NC(=O)C2CC2c2ccccc2)c1C#N` (stereo not drawn) gave KDM5B inhibitor inactive.
`COc1ccc(C(=O)N2CCCN(c3cc(-c4ccc(OC)cc4)[nH]n3)CC2)cc1` gave SNCA expr inh 6.2%, SNCA viab count -10.0%, IP6K1 inhibitor 3.1 and KDM5B inhibitor inactive.
Screening C=CCOc1cccc(-c2nc(C(=O)NCc3cccc(F)c3)cs2)c1 returned SNCA expr inh -5.4%, SNCA viab count 4.2%, IP6K1 inhibitor -12.0 and KDM5B inhibitor inconclusive.
CCOC(=O)c1nnn(C(CC)C(=O)Nc2cccc(OC)c2)c1C(=O)OCC (stereo not drawn) was read as KDM5B inhibitor inactive.
`COc1ccc(NC(=O)c2sc3c(c2C)C(c2cccc(C(F)(F)F)c2)CC(=O)N3)cc1` (stereo not drawn) gave KDM5B inhibitor inactive.
For CC(Oc1ccc2ccc(=O)oc2c1)C(=O)N(C)Cc1cccc(F)c1 (stereo not drawn) the results were KDM5B inhibitor inactive.
COCC1CN(C2CCC2)CC12CCN(C(=O)COc1ccccc1)CC2 (stereo not drawn) was read as SNCA expr inh 3.1%, SNCA viab count -8.0%, IP6K1 inhibitor 8.3 and KDM5B inhibitor inconclusive.
CCc1c(C)sc(NC(=O)c2cc(-c3ccncc3)nc3c(C)c(C)ccc23)c1C#N was read as KDM5B inhibitor inactive.
Screening CN(C)S(=O)(=O)N1CCc2c(nc3cc(-c4ccccc4)[nH]n3c2=O)C1 returned SNCA expr inh -4.4%, SNCA viab count 1.1%, IP6K1 inhibitor 21.9 and KDM5B inhibitor 22.4µM*.
Screening COc1ccccc1Nc1ccnc(N2CCCC(C(=O)NCc3ccc(F)cc3)C2)n1 (stereo not drawn) returned SNCA expr inh inconclusive, SNCA viab count 1.0%[12.5 µM] and IP6K1 inhibitor 4.8.
For COc1ncccc1-c1nccc2c(=O)cc(N3CCOCC3)oc12 the results were SNCA expr inh 7.6%[87.6 µM], SNCA viab count -5.6%[87.6 µM], IP6K1 inhibitor 11.8 and KDM5B inhibitor 39.8µM*.
For COc1ccc(OC2CCN(C3CCCC3)CC2)c(C(=O)NCCCN2CCCC2=O)c1 the results were SNCA expr inh 16.0%, SNCA viab count 2.6%, IP6K1 inhibitor 21.5 and KDM5B inhibitor 31.6µM*.
O=C(Cc1cccc(Cl)c1)N1CCC(C(=O)N2CCC(N3Cc4ccccc4C3=O)CC2)CC1 was read as SNCA expr inh -25.0%, SNCA viab count 3.2% and IP6K1 inhibitor 11.9.
`O=C(NC1CCN(c2cc(-c3ccc(F)cc3)[nH]n2)C1)c1c[nH]c2ccccc12` (stereo not drawn) gave SNCA expr inh inconclusive, SNCA viab count inconclusive, IP6K1 inhibitor 0.0 and KDM5B inhibitor 14.1µM*.
Screening CNC(=O)c1cc(-c2ccccc2)cc2c1OCCN2Cc1cccnc1 returned SNCA expr inh 26.8%[87.6 µM], SNCA viab count inconclusive, IP6K1 inhibitor -16.3 and KDM5B inhibitor 31.6µM*.
Screening O=C(NC1CC1)c1ccc2nnc(-c3ccc(F)cc3)n2c1 returned SNCA expr inh 7.6%[87.6 µM], SNCA viab count 0.9%[87.6 µM], IP6K1 inhibitor -1.2 and KDM5B inhibitor 126µM*.
For CCCc1noc(-c2ccn3c(CNC(=O)C(C)Oc4ccccc4)nnc3c2)n1 (stereo not drawn) the results were SNCA expr inh 2.5%, SNCA viab count -3.8%, IP6K1 inhibitor 18.5 and KDM5B inhibitor 25.1µM*.
For COCCCNC(=O)CCc1cc2ccccc2[nH]c1=O the results were SNCA expr inh -6.0%, SNCA viab count -0.1%, IP6K1 inhibitor 13.2 and KDM5B inhibitor inconclusive.
For Cn1ncc2c(C(=O)NCc3cccs3)cc(-c3ccc(Cl)cc3Cl)nc21 the results were SNCA expr inh -1.8%, SNCA viab count -18.0% and IP6K1 inhibitor 4.1.
